The values that follow come from PubChem BioAssay (NCI).

The panel holds about 83,000 compounds, 20% with a hit somewhere; the sample as a whole holds those more often.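 Each cell line was grown in a 96-well plate and treated with one concentration of compound for 48 hours. Values below 10 were considered active.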 Values without a mark were called inactive. Active and inactive are the calls of the source.

Some test systems named below: NCI-H23 lung; NCI-H226 lung; NCI-H322M lung; HOP-62 NSCLC; NCI-H460 lung; HOP-92 NSCLC; NCI-H522 lung; A549/ATCC NSCLC; 786-0 renal; DU-145 prostate; K-562 leukemia; MALME-3M melanoma; MDA-MB-231 breast; RXF 393 renal; SF-268 CNS; SF-295 CNS; SF-539 CNS; UACC-257 melanoma; M14 melanoma.
Common to all, as to assay: NCI-60 one-dose screen, 48 h (100 = growth as untreated, 0 = no growth, -100 = all killed)
Common to all, as to conditions: 10 µM unless noted

On to `C=C(C)[C@@H]1CC[C@]2(CO)CC[C@]3(C)[C@H](CC[C@@H]4[C@@]5(C)C=C(C#N)C(=O)C(C)(C)[C@@H]5CC[C@]43C)[C@@H]12`, for which the growth in the experiment on NCI-H23 lung was 16.6%; in the experiment on NCI-H226 lung it was 25.6%; with NCI-H322M lung it was 21.4%; with HOP-62 NSCLC, 23.2%; in the experiment on NCI-H460 lung, -7.1% (active); in the experiment with HOP-92 NSCLC it was 8.38% (active). Besides, the growth in the experiment on NCI-H522 lung was 24.1%; in the experiment on A549/ATCC NSCLC, 12.6%; in the experiment on 786-0 renal, 14.8%; in the experiment with DU-145 prostate, 18.9%; in the experiment with K-562 leukemia, 7.75% (active); in the experiment with MALME-3M melanoma, 32.9%. The growth in the experiment on MDA-MB-231 breast is 15.9%; in the experiment on RXF 393 renal, -61.2% (active); in the experiment on SF-268 CNS it was 25.4%; in the experiment with SF-295 CNS, -2.71% (active); in the experiment with SF-539 CNS it was 20.5%; with UACC-257 melanoma, 4.1% (active). Moreover, the growth in the experiment with M14 melanoma was 15.8%.
Turning to `O=C1CCC(N2C(=O)c3cccc(NCCCC4CCN(CCNC(=O)c5cc6c(o5)C(=O)c5ccccc5C6=O)CC4)c3C2=O)C(=O)N1` (centres undefined), the growth was -59.6% (active) with NCI-H23 lung; -69.2% (active) in the experiment with NCI-H226 lung; -98.8% (active) with NCI-H322M lung; -52.9% (active) in the experiment on HOP-62 NSCLC; -71.1% (active) in the experiment on NCI-H460 lung; 49% in the experiment on HOP-92 NSCLC. The growth is -51.7% (active) with NCI-H522 lung; -41.9% (active) in the experiment with A549/ATCC NSCLC; -26.2% (active) in the experiment with 786-0 renal; -94.9% (active) in the experiment with DU-145 prostate; 2.99% (active) in the experiment on K-562 leukemia; -99.2% (active) with MALME-3M melanoma. Besides, the growth in the experiment with MDA-MB-231 breast is -25.2% (active); in the experiment with RXF 393 renal it was -52.9% (active); in the experiment on SF-268 CNS it was -32.7% (active); in the experiment with SF-295 CNS it was -95.2% (active); in the experiment with SF-539 CNS, -99.1% (active); in the experiment with UACC-257 melanoma, -85.5% (active). In addition, in the experiment with M14 melanoma, the growth was -83.2% (active).
With `CS(=O)(=O)c1ccc(-c2nc3cc(Cl)ccc3n2CC(=O)N/N=C/c2ccc(Cl)cc2)cc1`, the growth in the experiment on NCI-H23 lung was 60.3%; in the experiment with NCI-H226 lung, 84.8%; with NCI-H322M lung, 70.4%; with HOP-62 NSCLC it was 56.4%; with NCI-H460 lung, 48.7%; with HOP-92 NSCLC, 68.1%. Moreover, the growth in the experiment on NCI-H522 lung is 46%; in the experiment on A549/ATCC NSCLC it was 68.5%; in the experiment on 786-0 renal, 16.1%; in the experiment on DU-145 prostate it was 70.1%; with K-562 leukemia, 17%; with MALME-3M melanoma, 46.6%. The growth was 48.9% in the experiment on MDA-MB-231 breast; -25.1% (active) with RXF 393 renal; 50.2% in the experiment on SF-268 CNS; -36.9% (active) with SF-295 CNS; -3.48% (active) in the experiment with SF-539 CNS; 67.7% in the experiment with UACC-257 melanoma. In addition, in the experiment with M14 melanoma, the growth was 61.2%.
As for `CCN(CC)S(=O)(=O)c1ccc(O)c(NC(=O)c2[nH]c(C)c(C(C)=O)c2CCc2ccc(Cl)cc2)c1`, the growth with NCI-H23 lung was 19.6%; in the experiment on NCI-H226 lung, 62.5%; in the experiment with NCI-H322M lung, 54.7%; in the experiment on HOP-62 NSCLC, 48.9%; with NCI-H460 lung, 50.2%; in the experiment with HOP-92 NSCLC, 38.2%. The growth with NCI-H522 lung was 11.9%; with A549/ATCC NSCLC, 37.2%; in the experiment with 786-0 renal, 73.4%; in the experiment with DU-145 prostate, 68.4%; with K-562 leukemia, 29.8%; in the experiment with MALME-3M melanoma, 53%. Further, the growth with MDA-MB-231 breast was 50.6%; in the experiment on RXF 393 renal, 91.2%; in the experiment with SF-268 CNS, 55.4%; in the experiment with SF-295 CNS, 59.3%; in the experiment with SF-539 CNS, 64.5%; with UACC-257 melanoma, 38.3%. Besides, the growth in the experiment with M14 melanoma is 56.8%.
For `O=C(NCCOCCOCCNc1cccc2c1C(=O)N(C1CCCNC1=O)C2=O)c1cc2c(o1)C(=O)c1ccccc1C2=O` (centres undefined), the growth in the experiment on NCI-H23 lung is -42.8% (active); with NCI-H226 lung it was -79.8% (active); with NCI-H322M lung it was -62.1% (active); in the experiment with HOP-62 NSCLC, -65.2% (active); in the experiment with NCI-H460 lung it was -70.7% (active); in the experiment on HOP-92 NSCLC it was 22.2%. The growth in the experiment on NCI-H522 lung is -52.7% (active); with A549/ATCC NSCLC it was -45.5% (active); in the experiment with 786-0 renal, 3.9% (active); in the experiment with DU-145 prostate it was -90.8% (active); in the experiment on K-562 leukemia, 9.04% (active); in the experiment on MALME-3M melanoma it was -94.9% (active). The growth in the experiment on MDA-MB-231 breast is -2.54% (active); with RXF 393 renal, -35.4% (active); in the experiment on SF-268 CNS, -9.46% (active); in the experiment on SF-295 CNS, -91.9% (active); with SF-539 CNS, -86.2% (active); in the experiment on UACC-257 melanoma it was -84.1% (active). Further, the growth with M14 melanoma was -52.7% (active).
In the case of `NC(N)=N/N=C(/c1ccccc1)c1ccccc1F`, the growth with NCI-H23 lung was 34.4%; in the experiment on NCI-H226 lung, 14.4%; with NCI-H322M lung it was 62%; in the experiment on HOP-62 NSCLC it was 17.5%; in the experiment with NCI-H460 lung, 13.2%; in the experiment with HOP-92 NSCLC it was 57.8%. In addition, the growth in the experiment on NCI-H522 lung was 4.97% (active); in the experiment on A549/ATCC NSCLC, 28.4%; with 786-0 renal it was -26.2% (active); in the experiment with DU-145 prostate it was 15%; with K-562 leukemia it was 4% (active); in the experiment on MALME-3M melanoma, 35.7%. Besides, the growth in the experiment on MDA-MB-231 breast was 22.1%; with RXF 393 renal, 43%; in the experiment with SF-268 CNS it was 51.8%; with SF-295 CNS, 11.8%; in the experiment with SF-539 CNS, 2.84% (active); with UACC-257 melanoma it was 68.1%. For the same molecule, in the experiment with M14 melanoma, the growth is -45.4% (active).
